According to PubChem BioAssay AID1159580 (chemical genetic matrix, 2015):
About 2,000 (36%) of roughly 5,500 compounds were called active. Roughly 18% stayed inconclusive and do not appear here. Rule as the data show it: active = normalized growth mostly below about 0.91 (no sharp cut-off); inconclusive = no clear call, values can overlap the other calls; inactive = mostly above about 0.92. This is one part of the list.

Assay: chemical genetic growth profiling, strain panel (AID 1159580);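 also: tested at 20 µM; growth read once vehicle control cultures reached saturation at 30 °C; 1 = growth at the plate median or of vehicle wells; lower values mean less growth of the strain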
Settings: S. cerevisiae deletion strains, growth OD
[1] = locus YAL040C, strain CLN3, stronger effect = lower value
[2] = locus YCL061C, strain MRC1 (second series), stronger effect = lower value
[3] = locus YDR363W, strain ESC2, stronger effect = lower value
[4] = locus YER002W, strain NOP16, stronger effect = lower value
[5] = locus YMR307W, strain GAS1, stronger effect = lower value
[6] = locus YNL153C, strain GIM3, stronger effect = lower value
[7] = locus YNL175C, strain NOP13, stronger effect = lower value
[8] = locus YNL197C, strain WHI3, stronger effect = lower value
[9] = locus YNL224C, strain SQS1, stronger effect = lower value
[10] = locus YOR083W, strain WHI5 (second series), stronger effect = lower value
[11] = locus YPL055C, strain LGE1, stronger effect = lower value
[12] = locus YPL241C, strain CIN2, stronger effect = lower value
[13] = locus YAR019C, strain CDC15, stronger effect = lower value
[14] = locus YBL105C, strain PKC1, stronger effect = lower value
[15] = locus YBR135W, strain CKS1, stronger effect = lower value
[16] = locus YBR136W, strain MEC1, stronger effect = lower value
[17] = locus YBR160W, strain CDC28, stronger effect = lower value
[18] = locus YDL017W, strain CDC7, stronger effect = lower value
[19] = locus YDL028C, strain MPS1, stronger effect = lower value
[20] = locus YDL101C, strain DUN1, stronger effect = lower value
[21] = locus YDL108W, strain KIN28, stronger effect = lower value
[22] = locus YDL132W, strain cdc53, stronger effect = lower value
[23] = locus YDL214C, strain PRR2, stronger effect = lower value
[24] = locus YDR052C, strain DBF4, stronger effect = lower value
[25] = locus YDR054C, strain cdc34, stronger effect = lower value
[26] = locus YDR226W, strain ADK1, stronger effect = lower value
[27] = locus YDR477W, strain SNF1, stronger effect = lower value
[28] = locus YER123W, strain YCK3, stronger effect = lower value
[29] = locus YER133W, strain GLC7, stronger effect = lower value
[30] = locus YFL009W, strain cdc4, stronger effect = lower value
[31] = locus YFL029C, strain CAK1, stronger effect = lower value
[32] = locus YFR003C, strain YPI1, stronger effect = lower value
[33] = locus YFR019W, strain FAB1, stronger effect = lower value
[34] = locus YFR028C, strain CDC14, stronger effect = lower value
[35] = locus YGR040W, strain KSS1, stronger effect = lower value
[36] = locus YGR052W, strain FMP48, stronger effect = lower value
[37] = locus YGR092W, strain DBF2, stronger effect = lower value
[38] = locus YHR030C, strain SLT2, stronger effect = lower value
[39] = locus YHR079C, strain IRE1, stronger effect = lower value
[40] = locus YHR082C, strain KSP1, stronger effect = lower value
[41] = locus YHR205W, strain SCH9, stronger effect = lower value
[42] = locus YIL147C, strain SLN1, stronger effect = lower value
[43] = locus YJL095W, strain BCK1, stronger effect = lower value
[44] = locus YJL128C, strain PBS2, stronger effect = lower value
[45] = locus YJL157C, strain FAR1, stronger effect = lower value
[46] = locus YJR016C, strain ILV3, stronger effect = lower value
[47] = locus YJR066W, strain TOR1 (second series), stronger effect = lower value
[48] = locus YJR066W, strain TOR1, stronger effect = lower value
[49] = locus YKL048C, strain ELM1, stronger effect = lower value
[50] = locus YKL067W, strain YNK1, stronger effect = lower value
[51] = locus YKL101W, strain HSL1, stronger effect = lower value
[52] = locus YKL193C, strain SDS22, stronger effect = lower value
[53] = locus YKL203C, strain TOR2, stronger effect = lower value
[54] = locus YLR113W, strain HOG1, stronger effect = lower value
[55] = locus YLR133W, strain CKI1, stronger effect = lower value
[56] = locus YLR403W, strain SFP1, stronger effect = lower value
[57] = locus YML070W, strain DAK1, stronger effect = lower value
[58] = locus YMR001C, strain CDC5, stronger effect = lower value
[59] = locus YMR205C, strain PFK2 (second series), stronger effect = lower value
[60] = locus YMR277W, strain FCP1, stronger effect = lower value
[61] = locus YNL006W, strain LST8, stronger effect = lower value
[62] = locus YNL020C, strain ARK1, stronger effect = lower value
[63] = locus YNL161W, strain CBK1, stronger effect = lower value
[64] = locus YNL183C, strain NPR1, stronger effect = lower value
[65] = locus YNL207W, strain RIO2, stronger effect = lower value
[66] = locus YNL222W, strain SSU72, stronger effect = lower value
[67] = locus YNL307C, strain MCK1 (second series), stronger effect = lower value
[68] = locus YOL078W, strain AVO1, stronger effect = lower value
[69] = locus YOL136C, strain PFK27, stronger effect = lower value
[70] = locus YOR061W, strain CKA2, stronger effect = lower value
[71] = locus YOR119C, strain RIO1, stronger effect = lower value
[72] = locus YOR231W, strain MKK1, stronger effect = lower value
[73] = locus YOR329C, strain SCD5, stronger effect = lower value
[74] = locus YPL031C, strain PHO85, stronger effect = lower value
[75] = locus YPL153C, strain RAD53, stronger effect = lower value
[76] = locus YPL204W, strain HRR25, stronger effect = lower value
[77] = locus YPL209C, strain IPL1, stronger effect = lower value
[78] = locus YPL256C, strain CLN2, stronger effect = lower value
[79] = locus YPR025C, strain CCL1, stronger effect = lower value
[80] = locus YPR106W, strain ISR1, stronger effect = lower value
[81] = locus YPR111W, strain DBF20, stronger effect = lower value
[82] = strain NNK1, stronger effect = lower value
[83] = strain TSCII, stronger effect = lower value

Measured: normalized growth

NC(=O)c1ncn(C2OC(CO)C(O)C2O)n1 (stereo unspecified)
inactive: [1] 1.01 | [2] 1 | [3] 1 | [4] 0.996 | [5] 1.01 | [6] 1.03 | [7] 1.01 | [8] 1.01 | [9] 1.02 | [10] 1.02 | [11] 1

COc1cc2c(CCNC(C)=O)c[nH]c2cc1Cl
inactive: [1] 0.983 | [3] 1.03 | [4] 0.956 | locus YGR078C, strain PAC10, stronger effect = lower value 1.01 | [5] 1.01 | [6] 0.926 | [7] 0.989 | [8] 0.989 | [9] 1 | locus YNL322C, strain KRE1, stronger effect = lower value 0.998 | [10] 1.03 | [12] 0.996

O=S1(=O)N(CCN2CC=C(c3c[nH]c4cc(F)ccc34)CC2)c2cccc3c2N1CCC3
inactive: [1] 0.981 | [2] 0.987 | [3] 0.997 | locus YJR075W, strain HOC1, stronger effect = lower value 1 | [6] 0.851 | [7] 0.987 | [8] 0.994 | [9] 1.02 | [10] 0.958 | [11] 0.951 | [12] 0.977

N#CC(C#N)=Cc1c(-c2ccccc2Cl)[nH]c2ccccc12
inactive: [13] 0.968 | [14] 0.962 | [15] 0.965 | [16] 0.97 | [17] 0.969 | [18] 0.976 | [19] 0.972 | [20] 0.973 | [21] 0.975 | [22] 0.969 | [23] 0.919 | [24] 0.98 | [25] 0.931 | [26] 0.956 | [27] 0.901 | [28] 0.889 | [29] 0.93 | [30] 0.955 | [31] 0.96 | [32] 0.976 | [33] 0.924 | [34] 0.965 | [35] 0.907 | [36] 0.942 | [37] 0.938 | [39] 0.812 | [40] 0.932 | [41] 0.836 | [42] 0.971 | [43] 0.822 | [44] 0.958 | [45] 0.923 | [46] 0.956 | [47] 0.897 | [48] 0.902 | [49] 0.926 | [50] 0.918 | [51] 0.899 | [52] 0.967 | [53] 0.961 | [55] 0.905 | [56] 0.904 | [57] 0.886 | [58] 0.969 | [59] 0.919 | [60] 0.967 | [61] 0.96 | [62] 0.882 | [63] 0.966 | [64] 0.853 | [65] 0.974 | [66] 0.967 | [67] 0.84 | [68] 0.962 | [69] 0.87 | [70] 0.897 | [71] 1 | [72] 0.867 | [73] 0.968 | [74] 0.907 | [75] 0.905 | [76] 0.884 | [77] 0.973 | [79] 0.961 | [80] 0.954 | [81] 0.927 | [82] 0.959 | [83] 0.964
active: [38] 0.654 | [54] 0.821 | [78] 0.779

O=C(Nc1cc(Cl)ccc1O)c1ccccc1CSc1ccc(Cl)cc1
active: [33] 0.753 | [38] 0.29 | [51] 0.633 | [54] 0.52 | [62] 0.689 | [67] 0.565 | [70] 0.603 | [78] 0.551
inactive: [13] 0.977 | [14] 0.984 | [15] 0.985 | [16] 0.98 | [17] 0.979 | [18] 0.986 | [19] 0.985 | [20] 0.989 | [21] 0.981 | [22] 0.988 | [23] 0.823 | [24] 0.983 | [25] 0.979 | [26] 0.976 | [27] 0.8 | [28] 0.749 | [29] 0.839 | [30] 0.981 | [31] 0.977 | [32] 0.979 | [34] 0.986 | [35] 0.794 | [36] 0.685 | [37] 0.571 | [39] 0.683 | [40] 0.652 | [41] 0.785 | [42] 0.981 | [43] 0.502 | [44] 0.922 | [45] 0.783 | [46] 0.987 | [47] 0.765 | [48] 0.647 | [49] 0.888 | [50] 0.835 | [52] 0.988 | [53] 0.784 | [55] 0.776 | [56] 0.763 | [57] 0.714 | [58] 0.981 | [59] 0.851 | [60] 0.983 | [61] 0.98 | [63] 0.97 | [64] 0.689 | [65] 0.97 | [66] 0.983 | [68] 0.986 | [69] 0.753 | [71] 0.861 | [72] 0.699 | [73] 0.975 | [74] 0.738 | [75] 0.747 | [76] 0.731 | [77] 0.981 | [79] 0.979 | [80] 0.979 | [81] 0.954 | [82] 0.961 | [83] 0.981
